# Measured values taken from PubChem BioAssay (NCI).
# Several values for one entry are separate records, joined by “and”; a condition that tells them apart may be missing. Equal entries are not always repeated. About 83,000 compounds went through this panel and 20% of them were active in at least one assay; those are over-represented in the sample as a whole.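 Note: values are percent growth. 100 is the growth of untreated cells, values between 100 and 0 indicate rising inhibition; between -100 and 0 indicates cell death.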 Activity calls are given as the source filed them. The calls were made as follows: active = growth percent below 10; inactive = the rest.
# System: MDA-MB-468 breast
# Assay: NCI-60 one-dose screen, 48 h (100 = growth as untreated, 0 = no growth, -100 = all killed)
# Conditions: 10 µM unless noted
row,SMILES,growth
1,Nc1nc(N)c2c(n1)NC(c1cccc(Nc3ccnc4cc(C(F)(F)F)ccc34)c1)CC(c1ccccc1)=N2 (centres undefined),18.5% (inactive)
2,CCN(CC)c1ccc(/C=N/NC(=O)c2ccccc2Nc2ccnc(C(F)(F)F)c2)c(O)c1,24.7% (inactive)
3,c1ccc(-c2nc3ccccc3s2)cc1,96.4% (inactive)
4,CC1(C)CC[C@]2(CO)CC[C@]3(C)[C@H](CC[C@@H]4[C@@]5(C)CC[C@H](O)C(C)(C)[C@@H]5CC[C@]43C)[C@H]2[C@H]1O,101% (inactive)
5,Nc1nc(-c2cnccn2)nn1-c1nc2ccccc2s1,102% (inactive)
6,COc1ccc(/C=C/c2c(C(=O)/C=C/c3ccc(C(F)(F)F)cc3)c(C)nc3ccccc23)cc1,-54.5% (active)
7,N#CSc1c[nH]c2cccc(/C=C/C(=O)/C=C(O)/C=C/c3cccc4[nH]cc(SC#N)c34)c12,-55.8% (active)
8,CC1(C)c2[nH]c3ccccc3c2C[C@]2(C)[C@H]3CC=C4[C@@H]5C[C@@](C)(C(N)=O)CC[C@]5(C)CC[C@@]4(C)[C@]3(C)CC[C@@H]12,21.7% (inactive)
9,Cc1ccc(C2=C/C(=C/c3ccc(Br)cc3)C(=O)N2CCc2ccc(S(N)(=O)=O)cc2)cc1,92.7% (inactive)
10,CC[C@]12C=CCN3CC[C@@]4(c5ccc(OC)cc5N(C)[C@H]4[C@@](O)(C(=O)OC)[C@@H]1OC(=O)CCC(=O)N[C@@H](Cc1c[nH]c4ccccc14)C(=O)OC)[C@@H]32,-20.8% (active)
11,COc1ccc(C(C)=O)c(OC)c1,97.7% (inactive)
12,O=C(C=C=Nc1ccccc1)C(=O)N=C=Cc1ccccc1,22% (inactive)
13,c1ccc(CN2C(c3ccccc3)=Nc3ccccc3C2c2c[nH]c3ccccc23)cc1 (centres undefined),12.4% (inactive)
14,O=C(N/N=C/[C@H](O)[C@@H](O)[C@@H](O)[C@H](O)CO)c1ccc(NC(=O)c2cccnc2)cc1,105% (inactive)
15,COc1ccc(/C=C/C(=O)c2ccc(NC(=O)CSc3nnc(-c4cc(-c5ccccc5)nc5ccccc45)n3-c3ccccc3)cc2)cc1,97.2% (inactive)
16,C/C(=C(\c1ccc(OCCN2CCCCCC2)cc1)c1ccc(OC(=O)Cc2ccccc2)cc1)c1ccc(Cl)cc1,-4.03% (active)
17,CC1(C)CC[C@]2(C(=O)O)CC[C@]3(C)C(=CC[C@@H]4[C@@]5(C)C/C(=C/c6ccco6)C(=O)C(C)(C)[C@@H]5CC[C@]43C)[C@@H]2C1,-3.74% [100 µM] (active)
18,COc1cccc(C2CC(=O)Nc3cc4c(cc32)OCO4)c1OC (centres undefined),73.2% (inactive)
19,CC1(C)c2ccccc2C(=O)C1(Br)Cc1ccccc1 (centres undefined),45.6% (inactive)
20,COc1ccc(C2CC(c3ccc4ccccc4c3)=NN2c2nc(O)c(C3=c4cc(OC)ccc4=NC3=O)s2)cc1 (centres undefined),-46.5% (active)

row,SMILES,growth
1,COc1ccc(C2=CC(c3ccc(OC)cc3Br)N3C=CSC3=N2)cc1 (centres undefined),17.4% (inactive)
2,COc1cc2c3c(c4c5ccccc5[nH]c4c2c(OC)c1OC)C(=O)N(O)C3=O,32.7% (inactive)
3,CC(=O)c1cc(O)ccc1O,98.3% (inactive)
4,C/C(=N\O)[C@H]1C[C@]23CC[C@]4(C)[C@H](CC[C@@H]5[C@@]6(C)CC/C(=N/O)C(C)(C)[C@@H]6CC[C@]54C)[C@H]2[C@H](C)C1(C)OC3,103% (inactive)
5,O=C(O)c1ccc(-n2cc(CNc3ccc(Oc4ccccc4)cc3)c(-c3ccccc3)n2)cc1,99.8% (inactive)
6,CC(C)(C)c1ccc(O)c(CNC2CCCCC2)c1,87% (inactive) and 87.7% (inactive)
7,CCN(CC)c1cn(-c2ccc(S(N)(=O)=O)cc2)nn1,91.9% (inactive)
8,Cc1cc(C(NC(=O)CCCCCNc2cccc3c2C(=O)N(C2CCC(=O)NC2=O)C3=O)c2cccnc2)c(O)c2ncccc12 (centres undefined),-8.72% (active)
9,CC(C)(C)c1ccc(OCCOC(=O)CBr)cc1,87.6% (inactive)
10,COc1ccccc1-c1nc2ccc3[nH]ncc3c2c2c1CCCC2,47.4% (inactive)
11,CC(O)CCNC(c1ccccc1)C(O)c1ccccc1 (centres undefined),116% (inactive)
12,CCC(C)N(c1ccc(Cl)cc1)c1nc(-c2ccc(Br)cc2)cs1 (centres undefined),95.7% (inactive)
13,NS(=O)(=O)c1ccc(Nc2nc(Nc3ccccc3)nc(N3N=C(c4ccc(Cl)cc4)CC3c3ccc(Cl)cc3)n2)cc1 (centres undefined),26.4% (inactive)
14,COc1cc(-c2cc(/C=C/C(C)=O)[nH]n2)cc(OC)c1OC,54.5% (inactive)
15,O=C(CN1C(=O)S/C(=C\C(Cl)=C\c2ccccc2)C1=O)NCCCn1ccnc1,-28.2% (active)
16,O=C(N/N=C/c1ccc(Cl)cc1)c1[nH]c2ccc(Cl)cc2c1-c1ccccc1,33.7% (inactive)
17,CCOC(=O)c1c(/N=C2\SC(=O)/C(=C\C(=O)OC)N2NC)sc2c1CCN(C(=O)OCC)C2,100% (inactive)
18,N=C(N)c1ccc(-c2ccc(-c3ccc(Cl)cc3Cl)o2)nc1,-33.8% (active)
19,Clc1ccccc1/C=C/c1nn2c(-c3ccncc3)nnc2s1,97.4% (inactive)
